Of roughly 7,900 targets only a part is listed; those with a hit were picked by preference. About 0.6% of all pairs of compound and target were hits.

Sequence of UniProt Q13948 (Q13948 whole entry, looked up): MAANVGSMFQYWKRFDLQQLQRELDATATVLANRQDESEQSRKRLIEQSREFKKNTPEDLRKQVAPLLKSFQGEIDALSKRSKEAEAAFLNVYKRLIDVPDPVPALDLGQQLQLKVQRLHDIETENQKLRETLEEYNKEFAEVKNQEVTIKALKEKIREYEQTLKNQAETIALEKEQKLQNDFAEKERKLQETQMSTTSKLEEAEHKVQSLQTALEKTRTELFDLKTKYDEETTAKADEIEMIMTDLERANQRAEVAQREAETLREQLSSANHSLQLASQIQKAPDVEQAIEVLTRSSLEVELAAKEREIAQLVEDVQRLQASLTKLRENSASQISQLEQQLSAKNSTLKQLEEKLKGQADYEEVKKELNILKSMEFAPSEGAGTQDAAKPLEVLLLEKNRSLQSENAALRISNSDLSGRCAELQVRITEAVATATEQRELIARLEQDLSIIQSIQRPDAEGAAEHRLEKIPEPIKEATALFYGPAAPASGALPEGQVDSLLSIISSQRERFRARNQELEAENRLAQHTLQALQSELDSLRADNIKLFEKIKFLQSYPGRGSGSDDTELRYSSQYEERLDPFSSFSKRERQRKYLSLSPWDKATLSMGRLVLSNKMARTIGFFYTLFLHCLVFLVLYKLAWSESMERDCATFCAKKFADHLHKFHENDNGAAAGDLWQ
Sequence of UniProt P50570 (P50570 whole entry, looked up): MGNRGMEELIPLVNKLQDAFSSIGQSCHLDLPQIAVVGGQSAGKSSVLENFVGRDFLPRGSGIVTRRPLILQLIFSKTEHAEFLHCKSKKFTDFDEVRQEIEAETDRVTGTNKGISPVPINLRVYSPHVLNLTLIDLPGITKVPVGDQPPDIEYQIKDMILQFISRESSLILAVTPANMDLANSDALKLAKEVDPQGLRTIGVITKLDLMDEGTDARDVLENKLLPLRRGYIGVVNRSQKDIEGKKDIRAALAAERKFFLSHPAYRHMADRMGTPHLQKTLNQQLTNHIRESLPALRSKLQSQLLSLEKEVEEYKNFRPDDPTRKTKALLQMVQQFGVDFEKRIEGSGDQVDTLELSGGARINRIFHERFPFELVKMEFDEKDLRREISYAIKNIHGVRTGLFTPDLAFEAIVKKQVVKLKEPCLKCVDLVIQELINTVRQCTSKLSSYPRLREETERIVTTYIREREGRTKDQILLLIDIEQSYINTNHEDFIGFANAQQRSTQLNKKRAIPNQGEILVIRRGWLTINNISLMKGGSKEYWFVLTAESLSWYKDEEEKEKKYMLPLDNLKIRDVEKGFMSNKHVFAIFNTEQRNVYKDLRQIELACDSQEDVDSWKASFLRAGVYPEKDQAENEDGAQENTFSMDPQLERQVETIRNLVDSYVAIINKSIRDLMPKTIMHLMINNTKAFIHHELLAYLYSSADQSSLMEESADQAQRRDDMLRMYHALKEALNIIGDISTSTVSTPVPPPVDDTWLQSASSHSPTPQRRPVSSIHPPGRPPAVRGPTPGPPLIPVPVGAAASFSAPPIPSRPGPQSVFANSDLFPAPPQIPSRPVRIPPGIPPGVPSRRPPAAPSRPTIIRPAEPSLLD
Sequence of UniProt Q9UBM7 (Q9UBM7 whole entry, looked up): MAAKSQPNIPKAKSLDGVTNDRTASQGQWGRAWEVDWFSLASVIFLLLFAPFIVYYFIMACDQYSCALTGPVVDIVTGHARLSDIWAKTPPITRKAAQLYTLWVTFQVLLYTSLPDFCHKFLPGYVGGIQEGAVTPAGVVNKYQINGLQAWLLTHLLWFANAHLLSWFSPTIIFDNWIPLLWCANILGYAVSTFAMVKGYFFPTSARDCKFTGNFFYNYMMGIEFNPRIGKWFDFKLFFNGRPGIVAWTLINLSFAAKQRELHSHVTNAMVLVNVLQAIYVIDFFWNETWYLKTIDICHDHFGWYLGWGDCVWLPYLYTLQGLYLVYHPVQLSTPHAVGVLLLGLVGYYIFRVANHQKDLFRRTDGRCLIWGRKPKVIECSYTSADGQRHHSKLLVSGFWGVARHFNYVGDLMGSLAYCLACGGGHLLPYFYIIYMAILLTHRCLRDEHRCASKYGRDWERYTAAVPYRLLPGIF
Sequence of UniProt Q13011 (Q13011 whole entry, looked up): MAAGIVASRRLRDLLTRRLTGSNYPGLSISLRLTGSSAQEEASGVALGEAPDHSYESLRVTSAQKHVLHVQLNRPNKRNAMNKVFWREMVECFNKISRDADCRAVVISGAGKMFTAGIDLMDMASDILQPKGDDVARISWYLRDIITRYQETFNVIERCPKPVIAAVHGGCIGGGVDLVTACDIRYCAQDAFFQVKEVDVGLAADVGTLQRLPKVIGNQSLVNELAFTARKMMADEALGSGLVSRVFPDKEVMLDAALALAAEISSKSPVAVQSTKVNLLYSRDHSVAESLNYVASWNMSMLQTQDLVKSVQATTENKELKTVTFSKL
Sequence of UniProt O75477 (O75477 whole entry, looked up): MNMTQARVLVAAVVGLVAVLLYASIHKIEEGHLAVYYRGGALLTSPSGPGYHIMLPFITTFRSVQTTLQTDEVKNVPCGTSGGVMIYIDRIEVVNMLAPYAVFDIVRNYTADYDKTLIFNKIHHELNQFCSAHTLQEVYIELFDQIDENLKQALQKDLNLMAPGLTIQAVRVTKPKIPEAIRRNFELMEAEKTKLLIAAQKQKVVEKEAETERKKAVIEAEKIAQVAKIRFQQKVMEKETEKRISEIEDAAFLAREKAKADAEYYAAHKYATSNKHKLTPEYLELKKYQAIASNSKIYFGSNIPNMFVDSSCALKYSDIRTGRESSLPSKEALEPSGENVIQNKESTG
Sequence of UniProt Q14689 (Q14689 whole entry, looked up): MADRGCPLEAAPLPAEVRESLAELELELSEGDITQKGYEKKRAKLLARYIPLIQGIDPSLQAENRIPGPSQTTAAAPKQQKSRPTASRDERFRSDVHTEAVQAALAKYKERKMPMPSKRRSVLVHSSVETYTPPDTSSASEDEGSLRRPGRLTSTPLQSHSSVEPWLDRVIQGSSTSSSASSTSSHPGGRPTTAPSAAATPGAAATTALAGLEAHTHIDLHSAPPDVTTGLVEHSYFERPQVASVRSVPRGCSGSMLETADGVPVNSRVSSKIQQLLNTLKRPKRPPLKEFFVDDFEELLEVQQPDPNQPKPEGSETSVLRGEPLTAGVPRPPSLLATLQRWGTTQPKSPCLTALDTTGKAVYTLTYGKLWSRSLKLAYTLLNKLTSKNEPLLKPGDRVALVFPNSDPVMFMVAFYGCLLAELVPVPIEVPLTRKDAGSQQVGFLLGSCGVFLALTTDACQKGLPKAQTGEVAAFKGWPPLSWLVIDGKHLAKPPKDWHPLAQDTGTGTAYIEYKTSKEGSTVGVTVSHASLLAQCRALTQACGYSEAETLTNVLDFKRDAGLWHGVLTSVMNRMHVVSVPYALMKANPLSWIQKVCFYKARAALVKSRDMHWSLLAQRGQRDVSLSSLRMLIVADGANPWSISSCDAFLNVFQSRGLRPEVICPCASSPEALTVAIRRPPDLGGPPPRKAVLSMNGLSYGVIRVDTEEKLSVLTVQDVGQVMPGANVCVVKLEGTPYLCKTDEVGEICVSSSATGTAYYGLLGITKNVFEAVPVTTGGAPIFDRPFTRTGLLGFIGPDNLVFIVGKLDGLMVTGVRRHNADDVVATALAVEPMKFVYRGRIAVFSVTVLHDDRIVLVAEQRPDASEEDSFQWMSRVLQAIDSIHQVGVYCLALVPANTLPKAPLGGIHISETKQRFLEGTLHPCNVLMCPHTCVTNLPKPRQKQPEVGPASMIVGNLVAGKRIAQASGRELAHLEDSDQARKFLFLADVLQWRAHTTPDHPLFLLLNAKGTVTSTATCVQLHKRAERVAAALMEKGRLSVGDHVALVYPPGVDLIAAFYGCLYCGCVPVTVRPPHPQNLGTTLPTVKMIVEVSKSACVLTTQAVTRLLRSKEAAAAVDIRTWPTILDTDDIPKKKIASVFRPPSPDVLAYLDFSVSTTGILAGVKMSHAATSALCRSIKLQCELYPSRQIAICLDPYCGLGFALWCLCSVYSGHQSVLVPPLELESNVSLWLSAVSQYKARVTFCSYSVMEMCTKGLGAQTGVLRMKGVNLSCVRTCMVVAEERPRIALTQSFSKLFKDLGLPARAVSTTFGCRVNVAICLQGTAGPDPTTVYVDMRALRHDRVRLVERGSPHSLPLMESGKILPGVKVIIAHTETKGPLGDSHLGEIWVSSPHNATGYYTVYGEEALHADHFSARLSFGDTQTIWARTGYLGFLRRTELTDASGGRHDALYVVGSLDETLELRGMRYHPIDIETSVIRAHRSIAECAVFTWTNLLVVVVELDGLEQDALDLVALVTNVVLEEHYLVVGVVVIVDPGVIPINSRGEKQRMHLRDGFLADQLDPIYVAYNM
Sequence of UniProt O00471 (O00471 whole entry, looked up): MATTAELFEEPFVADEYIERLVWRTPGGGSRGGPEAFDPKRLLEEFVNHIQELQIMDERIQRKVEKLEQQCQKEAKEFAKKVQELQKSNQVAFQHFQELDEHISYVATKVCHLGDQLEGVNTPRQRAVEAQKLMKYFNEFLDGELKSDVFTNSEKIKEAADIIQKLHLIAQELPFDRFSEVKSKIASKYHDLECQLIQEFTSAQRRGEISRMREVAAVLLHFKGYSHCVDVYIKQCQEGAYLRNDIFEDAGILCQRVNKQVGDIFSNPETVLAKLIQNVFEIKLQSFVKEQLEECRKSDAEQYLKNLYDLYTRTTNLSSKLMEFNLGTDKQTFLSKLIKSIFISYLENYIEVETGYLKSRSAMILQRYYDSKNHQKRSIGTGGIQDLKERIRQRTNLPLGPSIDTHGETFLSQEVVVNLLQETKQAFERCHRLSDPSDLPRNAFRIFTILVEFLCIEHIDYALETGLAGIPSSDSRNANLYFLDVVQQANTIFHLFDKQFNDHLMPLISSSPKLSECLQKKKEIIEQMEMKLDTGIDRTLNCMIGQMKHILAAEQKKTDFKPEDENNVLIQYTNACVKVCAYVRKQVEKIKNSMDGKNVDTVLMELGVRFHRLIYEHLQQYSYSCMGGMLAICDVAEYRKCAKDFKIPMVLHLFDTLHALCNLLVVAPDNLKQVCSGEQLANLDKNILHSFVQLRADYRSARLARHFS

Compound in the assay: Cc1cc(Nc2cc(CN3CCOCC3)c3nc(C)c(Cc4ccc(Cl)cc4F)n3n2)n[nH]1 [gandotinib]
Nature of the assay: log2 fold change, soluble protein after heating vs DMSO (PISA); higher = thermal stabilisation; K562 cells, 10 uM, 30 min; active = over 0.2 and 3.5 SD of the protein, either way, in both replicates (recomputed). In a few lines: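 For each measurement, 10 μM compound was applied for 30 min to K562 cells at 2×10^6 cells/mL. Aliquots were heated for 3 min across 48°C-58°C, pooled, and extracted in PBS with 0.5% NP-40 at 4°C; the supernatant after 21,000xg for 90 min was soluble protein. This was quantified by TMTpro 16plex LC-MS/MS with channel sums equalised, and thermal stability was reported relative to control samples from duplicates, on a log2 fold-change scale.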
DNAJB12 (UniProt Q9NXW2): the log2 fold change is -0.073 (inactive). For DHFR (UniProt P00374), the log2 fold change is -0.194 (inactive).

DFFB (UniProt O76075): the log2 fold change was -0.017 (inactive). The result for EXOC5 (UniProt O00471) reads -0.129 (inactive); that for DCTPP1 (UniProt Q9H773), -0.004 (inactive). The result for DHX40 (UniProt Q8IX18) reads -0.079 (inactive); that for EOGT (UniProt Q5NDL2), -0.003 (inactive); that for DHCR7 (UniProt Q9UBM7), -0.304 (inactive). The result for CUTA isoform 2 (UniProt O60888) reads 0.131 (inactive); that for ERLIN1 (UniProt O75477), -0.04 (inactive); that for EXOC1 (UniProt Q9NV70), -0.179 (inactive).

For CUX1 isoform 2 (UniProt Q13948), the log2 fold change is -0.046 (inactive).

As to DNM2 (UniProt P50570), the log2 fold change is -0.06 (inactive). The result for DHRS7B (UniProt Q6IAN0) reads -0.232 (inactive); that for DIP2A (UniProt Q14689), 0.023 (inactive); that for FAM114A2 (UniProt Q9NRY5), -0.06 (inactive). The result for FAF2 (UniProt Q96CS3) reads 0.022 (inactive). ECH1 (UniProt Q13011): the log2 fold change is -0.195 (inactive). The result for DDOST (UniProt P39656) reads 0.02 (inactive); that for DCAF6 isoform 3 (UniProt Q58WW2), -0.024 (inactive); that for DHCR24 (UniProt Q15392), -0.025 (inactive). The result for DNAH11 (UniProt Q96DT5) reads 0.104 (inactive); that for DCAF13 (UniProt Q9NV06), 0.221 (inactive).

Source of the values: the supplement of paper PMC10849652.
